Hits are enriched below; roughly 1.9% of the tested compounds scored in any of these assays.
BAP1 block – blocks human BAP1 ubiquitin-AMC hydrolysis. Q92560. recombinant BAP1, Ub-AMC hydrolysis fluorescence kinetic; active compounds read low. activity remaining (% of control), % at 20 µM. 72,000 tested, 0.48% active;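 active = activity remaining at or below 50% of control, provided the compound also passes the data quality filters; inactive = the rest, including low values that fail the filters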;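 note: 100% = DMSO wells rate and 0% = substrate alone blank rate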
SK-BR-3 tox 24h – SK-BR-3 proliferation inhibitors. SK-BR-3 viability, CellTiter-Glo ATP luminescence, 24 h; active compounds read low. viability, % at 10 µM. 41,000 tested, 0.47% active. AID 847;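 active = viability at or below the median of all test compounds minus 3 SD, in both replicates if run twice, cut at about 45% in these data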;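 note: 100% = median untreated cell wells and 0% = median positive control drug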
Hsp90 block – displaces geldanamycin probe from tumor Hsp90. P07900. NCI-N417 lysate Hsp90, Cy3B-geldanamycin FP displacement. inhibition, % at 30 µM. 64,000 tested, 0.35% active. AID 429;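 active = inhibition above 50%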;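 note: 0% = tracer plus lysate wells and 100% = tracer alone without lysate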
TNAP act DEA – activates human TNAP at intermediate phosphate acceptor concentration; P05186; purified TNAP, CDP-star luminescence, 100 mM DEA, 30 min; active compounds read high; scale: 0 levamisole-inhibited, 1 vehicle-only enzyme; activation factor at 20 µM; 64,000 tested, under 10 active; AID 813;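 active = activation factor of at least 2 at 20 µM, relative to controls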
S1P1 ag pot – S1P1 (human) agonism or agonism potentiation | 56,000 tested, 0.57% active | P21453 | AID 449 | S1P1 CRE-bla cells, forskolin, beta-lactamase FRET, potentiator mode; S1P1 agonist co-added at EC20, 2 nM; 100% = saturating reference agonist, 0% = basal | activation, % at 9.5 µM;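 active = activation above a cutoff set at the mean activation of all tested compounds plus 3 SD, cut at about 54% in these data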;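 note: forskolin at 4 µM as EC80 and the EC20 agonist is SEW2871; 100% = SEW2871 at its EC100 plus forskolin at EC80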
Target sequence (P21453 whole entry, looked up): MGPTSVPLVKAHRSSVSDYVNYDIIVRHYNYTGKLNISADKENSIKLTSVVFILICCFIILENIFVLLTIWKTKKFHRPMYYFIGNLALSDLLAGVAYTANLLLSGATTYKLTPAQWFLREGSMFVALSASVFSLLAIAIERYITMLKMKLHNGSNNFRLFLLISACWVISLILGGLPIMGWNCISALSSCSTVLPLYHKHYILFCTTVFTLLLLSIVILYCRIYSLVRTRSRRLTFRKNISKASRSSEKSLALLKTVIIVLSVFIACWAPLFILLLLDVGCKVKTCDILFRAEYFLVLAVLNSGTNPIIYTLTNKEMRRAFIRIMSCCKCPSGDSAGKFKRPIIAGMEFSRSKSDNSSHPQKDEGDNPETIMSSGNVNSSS
HER2 expr 66K – Her2 kinase expression inhibition | 65,000 tested, 0.69% active | HER2 level % of control, % at 10 µM | SKBR-3 HER2 protein level, AlphaScreen, 18-24 h; active compounds read low | P04626 | AID 645;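 active = HER2 level under 5% of the carrier-only control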;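 note: 100% = DMSO carrier and 0% = 500 nM PU-H71 HSP90 inhibitor; lower value means stronger loss of Her2 protein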
The depositor's hits bear a star; nt = no result shown.

SMILES	BAP1 block	SK-BR-3 tox 24h	Hsp90 block	TNAP act DEA	S1P1 ag pot	HER2 expr 66K
O=C(CSc1nnc(-c2cccs2)o1)OC1CCCCC1	94.0	73.2	0.5	1	-14.6	86.9
S=c1[nH]c2ncccc2o1	101.0	86.9	-3.0	0.9	2.5	93.8
Cc1ccccc1OCCCCc1c(C)n[nH]c1C	92.2	nt	1.6	0.9	130.6*	80.8
COc1cc(NC(=O)c2cc3ccccc3o2)c(OC)cc1Cl	71.6	77.8	0.8	0.9	-44.8	64.2
Cc1noc(/C=C/N(C)C)c1S(=O)(=O)N1CCCC(C(=O)N2CCCCC2)C1 (stereo unspecified)	62.2	nt	-0.7	0.9	-5.2	71.6
O=C(Nc1nc(-c2ccc(Cl)s2)cs1)c1ccncc1	79.3	nt	-4.6	0.9	125.6*	79.7
Cc1cc2c(c(=O)n1CCN(C)C)C(c1ccc(Br)cc1)C(C#N)=C(N)O2 (stereo unspecified)	107.2	89.4	-4.1	0.9	11.7	135.8
COc1cccc2c1C(=O)c1c(O)c3c(c(O)c1C2=O)C[C@@](O)(C(=O)CO)C[C@@H]3O[C@H]1C[C@H](N)[C@H](O)[C@H](C)O1	68.8	93.8	73.5*	0.7	-19.5	85.9
CC(=O)Nc1ccc(C(=O)CSc2nnc3scc(-c4ccccc4)n23)cc1	58.5	99.6	-8.8	0.9	-24.0	164.7
Clc1ccccc1OCCCCn1ccnc1	93.0	nt	-0.6	0.7	-13.8	103.9
O=c1c(-c2ccc3c(c2)OCCO3)coc2c(CN3CCOCC3)c(O)ccc12	nt	92.9	72.2*	0.9	-8.8	73.8
Clc1ccc(CSc2nnc([C@@H]3CCCN3)o2)cc1Cl	104.9	71.9	0.8	0.9	13.1	82.2
CC1CCc2nc(NC(=O)CSc3nc4ccccc4o3)sc2C1 (stereo unspecified)	75.8	66.3	-0.4	0.9	75.9*	76.4
Cc1occc1C(=O)NC(C)C(C)(C)C (stereo unspecified)	93.9	105.0	80.0*	0.9	7.6	94.1
O=C(CCCc1nc(-c2ccc(Cl)cc2)no1)Nc1cccnc1	110.9	78.0	-5.2	0.9	0.3	102.1
Nc1nonc1-c1noc(CCCOc2ccc(Cl)cc2Cl)n1	111.6	97.1	0.2	0.9	43.8	93.3
CCOC(=O)C1=C(C)N=c2s/c(=C\c3cccn3C)c(=O)n2C1c1cccc(OC)c1OC (stereo unspecified)	104.3	nt	-2.2	0.9	-8.5	72.9
O=C(Nc1ccc2c(c1)OCO2)c1cnn2cccnc12	68.5	96.9	27.8	0.9	-3.9	-20.6*
CCOc1ccc(-c2nc(-c3ccc(OC)cc3)no2)cc1OCC	103.0	nt	-0.1	1	98.4*	101.5
O=C(CSc1n[nH]c(-c2ccccc2)n1)c1ccc(O)c(O)c1	89.8	93.5	76.4*	0.7	21.4	97.9
CN1CCN(Cc2c(O)ccc3occ(C(=O)c4ccccc4)c23)CC1	79.2	99.2	0.7	0.9	-19.6	145.3
CC(C)c1ccc2oc(-c3ccc(N)cc3)nc2c1	nt	nt	3.2	0.9	54.0*	63.4
COC(=O)COc1ccc(S(=O)(=O)Nc2ccc3c(c2)OCO3)cc1	139.3	119.5	22.9	0.9	14.9	-11.0*
Clc1ccc(CSC2=NCCCN2)cc1Cl	122.8	nt	-3.8	0.9	10.2	-16.6*
Clc1ccc(CSc2nnc(-c3ccncc3)o2)c(Cl)c1	113.2	90.7	-2.4	1	76.0*	91.7
SMILES	BAP1 block	SK-BR-3 tox 24h	Hsp90 block	TNAP act DEA	S1P1 ag pot	HER2 expr 66K
CC(C)=CCC(C)(C)C1OCCN1C(=O)c1ccccc1 (stereo unspecified)	97.4	nt	-2.7	0.9	-14.1	98.8
O=C(NCCOC(=O)c1ccncc1)c1ccccc1	94.8	90.5	-5.2	1	-26.8	105.7
N#CCCS(=O)(=O)c1nnnn1-c1ccccc1	104.6	209.4	-0.3	0.9	70.0*	-1.1*
Cc1cc(C)nc(N2CCCC(C(=O)NCCc3ccccc3F)C2)n1 (stereo unspecified)	126.9	42.6*	-0.9	0.9	22.6	113.7
Cc1cc(C)nc(SCC(=O)Nc2ccc(N3CCOCC3)c(Cl)c2)n1	113.6	83.4	1.1	0.9	nt	52.7
Cc1ccnc(SCC(=O)Nc2sc3c(c2C#N)CCCC3)n1	87.0	119.0	-6.3	0.9	100.3*	93.5
COc1cccc(OCc2nnc(SCC(=O)OC3CCCCC3)n2C)c1	103.2	84.4	-1.2	0.9	-4.2	96.7
N=c1c2c(-c3ccccc3)c(-c3ccccc3)n(Cc3ccccc3)c2ncn1CCCn1ccnc1	156.2	51.0	-4.8	1.5	-17.9	3.3*
Cc1cccc(C)c1OCCCCc1c(C)n[nH]c1C	97.3	nt	-3.9	1.1	36.8	85.7
Cc1cc(C)cc(-n2nnnc2SCC(=O)Nc2cccc(NC(=O)c3ccco3)c2)c1	64.5	74.7	-5.0	0.9	-2.0	80.0
O=C1C2C3C=CC(CO)(O3)C2C(=O)N1c1ccccc1-c1ccccc1 (stereo unspecified)	97.1	55.2	-4.1	1	153.8*	28.7
COc1ccc(Cn2nnnc2CN(Cc2cc3ccc(C)cc3[nH]c2=O)C2CCCC2)cc1	52.5	85.6	0.4	0.9	-7.1	130.7
O=S(=O)(Nc1ccc2c(c1)OCCO2)c1ccc2oc3ccccc3c2c1	nt	100.7	0.9	0.9	71.6*	88.7
O=C(c1cc(C2CC2)on1)N1CCN(C(c2ccccc2)c2ccccc2)CC1	95.1	nt	-2.5	0.8	23.7	84.0
Cc1cc(C)n(CC2CC(=O)N(c3ccc(Cl)c(Cl)c3)C2=O)n1 (stereo unspecified)	108.5	107.3	-3.4	0.8	-12.5	72.7
O=C(Nc1ccccc1O)c1cc(S(=O)(=O)N2CCOCC2)c(Cl)cc1Cl	79.6	nt	-0.9	1.1	-28.4	82.0
Cc1ccc(-c2nc3nc4ccccc4nc3n2Cc2ccco2)cc1	nt	84.5	-5.0	0.9	47.6	66.0
Cc1csc(SCC(=O)c2cc(C)n(Cc3cccs3)c2C)n1	93.7	nt	-2.1	0.9	86.3*	65.7
COc1ccc(N2C(=O)C(CC(=O)O)S/C2=C\C(C)=O)cc1 (stereo unspecified)	nt	31.3*	nt	1	nt	86.0
O=C(Nc1ccc(-c2noc(CCc3ccccc3)n2)cc1)c1cccnc1	52.4	nt	15.6	0.9	93.7*	81.9
c1ccc(CC2CCN(Cc3nc(-c4ccccc4)no3)CC2)cc1	nt	90.1	-5.5	0.9	nt	89.9
O=C(O)C1=CC(=C(c2ccc(O)c(C(=O)O)c2)c2ccc(O)c(C(=O)O)c2)C=CC1=O	3.9*	nt	2.6	nt	nt	nt
N=c1c2c(-c3ccccc3)c(-c3ccccc3)n(Cc3ccco3)c2ncn1Cc1ccco1	65.6	nt	-7.8	1	-23.4	4.4*
COc1ccc(-n2cnnc2SCC(=O)c2cc(C)n(Cc3cccs3)c2C)cc1	66.5	nt	-2.7	1	8.9	-20.8*
COc1cc(C)ccc1NC(=O)c1ccc(S(=O)(=O)N2CCOCC2)cc1	105.0	73.7	-2.3	0.9	-9.5	97.9
N#CCCCSc1nnnn1-c1cccc(Cl)c1	113.0	88.4	-1.8	1	12.1	100.8
CCc1ccc(NC(=O)N(CCN2CCOCC2)C2CCN(C(C)=O)CC2)cc1	117.3	nt	-3.4	0.9	9.2	-27.2*
CCOc1ccc(-c2noc(-c3ccncc3)n2)cc1OCC	91.6	108.7	-4.7	0.9	109.4*	110.3

Bioassay records: PubChem, several laboratories
